PubChem BioAssay (Tox21)
Inconclusive results are not listed. A call without a number means that no potency is given here. Activity calls are given as the source filed them. Calls come from the whole dose curve.

Test: p53 small molecule agonists, cell-based qHTS assay with rat liver microsomes (AID 1963578)
Settings: HCT-116 p53RE-bla, beta-lactamase ratio, 16 h; series mostly up to 66 µM
Excerpt: U.S. Tox21 Program National Center for Advancing Translational Sciences [NCATS] Division of Preclinical Innovation [DPI] U.S. Environmental Protection Agency [EPA] National Institutes of Environmental Health Sciences [NIEHS] National Toxicology Program [NTP] U.S. Food and Drug Administration [FDA] Tox21 Assay Overview: p53, a tumor suppressor protein, is activated following cellular insult, including DNA damage and other cellular stresses. The activation of p53 regulates cell fate by inducing DNA repair, cell cycle arrest, apoptosis, or cellular senescence. The activation of p53, therefore, is a good indicator of DNA damage and other cellular stresses. […] The activation of the reporter gene under culture conditions can be detected by fluorescence intensity. This cell line was used to screen the Tox21 10K compound library in the condition of presence of rat liver microsomes and to identify agonists that activate the p53 signaling pathway after in vitro metabolic activation (Ooka et al., Archive of Toxicology 96:1975-1987, 2022).
Tox21 Assay Protocol Summary: The p53RE-bla cells were dispensed at 4,000cells/3ul/well in 1536-well black-clear bottom plates. After the assay plates were incubated at 37 C, 5% CO2 incubator for 5 hours, 23 nL of compounds dissolved in DMSO, positive controls or DMSO only was transferred to the assay plate. Following compound addition, 3 uL of rat liver microsomes (Molecular Toxicology, Boone, NC) at final concentration of 0.5 mg/mL and 1uL of Beta-Nicotinamide adenine dinucleotide 2-phosphate (NADPH) at final concentration of 0.5 mg/mL were transferred to the assay plate. The plates were incubated at 37 C for 16 hours. 1 uL of LiveBLAzer detection mixture was added to each well and the plates were incubated at room temperature in the dark for 2 h.

Compound	Potency	activation
Fc1ccc(Oc2ccnc3cc(Cl)cc(Cl)c23)cc1	inactive	
C[C@]12CC[C@@H](O)C[C@@H]1CC[C@@H]1[C@@H]2CC[C@]2(C)C(=O)CC[C@@H]12	inactive	
CC(C)[N+](=O)[O-]	inactive	
CCCN1CCC[C@@H]2Cc3nc(N)ncc3C[C@H]21	inactive	
Nc1ccc(Cl)cc1C(=O)c1ccccc1	inactive	
CCOCCOC(C)=O	inactive	
CC[C@H]1C[C@H]2[C@@H]3CCC4=CC(=O)CC[C@@H]4[C@H]3CC[C@]2(C)[C@H]1O	inactive	
CC1(C)CN=C(NN=C(/C=C/c2ccc(C(F)(F)F)cc2)/C=C/c2ccc(C(F)(F)F)cc2)NC1	inactive	
O=C=Nc1ccc(Cl)cc1	inactive	
O=C(CBr)OCc1ccccc1	inactive	
CS(=O)(=O)c1ccc(C(=O)C2C(=O)CCCC2=O)c([N+](=O)[O-])c1	inactive	
Cc1cc(SCc2sc(-c3ccc(C(F)(F)F)c(F)c3)nc2C)ccc1OCC(=O)O	inactive	
C[C@@H](Oc1ccc(Cl)cc1Cl)C(=O)O	inactive	
Cc1nc2ccccc2c(=O)n1-c1ccccc1Cl	inactive	
O=NN1CCNCC1	inactive	
CCCCN(N=O)C(=N)N[N+](=O)[O-]	inactive	
C=CCc1ccc(OC(=O)Cc2ccccc2)c(OC)c1	inactive	
O=[N+]([O-])c1cccc2cccnc12	inactive	
CCCCc1c(C)nc(NCC)nc1OS(=O)(=O)N(C)C	inactive	
CC(C)C1CCC(Cc2ccc(Cl)cc2)C1(O)Cn1cncn1 (stereo not given)	inactive	

Compound	Potency	activation
CN1[C@@H]2CC[C@H]1CC(O)C2 (stereo not given in full)	inactive	
CC[N+]1(C)CCCC(OC(=O)C(O)(c2ccccc2)c2ccccc2)C1 (stereo not given)	inactive	
Clc1c(Cl)c(Cl)c(Cl)c(Cl)c1Cl		-0.077% [at 5.99 µM] (inactive)
COCC(C)N(C(=O)CCl)c1c(C)csc1C (stereo not given)	inactive	
Cn1[nH]nnc1=S	inactive	
CC(C)=CCOc1c2occc2cc2ccc(=O)oc12	inactive	
O=CC(Br)(Br)Br	inactive	
O=C1CC[C@@]2(O)[C@H]3Cc4ccc(O)c5c4[C@@]2(CCN3CC2CC2)[C@H]1O5	inactive	
SCc1ccco1	inactive	
CC(C)CC(C)N (stereo not given)	inactive	
CCCCP(CCCC)CCCC	inactive	
O=c1[nH]oc2c1CCNC2	inactive	
Oc1ccc(Cl)c(Cl)c1Cl	inactive	
O=C(O)COc1ccc(Cl)cc1	inactive	
O=C(Cl)c1ccccc1F	inactive	
O=C(N/N=C/c1ccc([N+](=O)[O-])o1)c1cc([N+](=O)[O-])cc([N+](=O)[O-])c1O	inactive	
COC(=O)COc1ccc(Cl)cc1Cl	inactive	
C=CCOC(=O)C(C)(C)OC(=O)c1cc(-n2c(=O)cc(C(F)(F)F)n(C)c2=O)ccc1Cl	inactive	
CC(C)NCC(O)c1ccc([N+](=O)[O-])cc1 (stereo not given)	inactive	
O=C1CN2CCOC2(c2ccccc2Cl)c2cc(Cl)ccc2N1 (stereo not given)	inactive	
